Measured values reported in PubChem BioAssay (NCI).
Compounds without any hit were thinned out: in the full panel of roughly 83,000, 20% have a hit.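 Growth was measured after 48 h exposure to one concentration of compound in 96-well plates. Values under 10 count as active.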 The source made the active and inactive calls.

Experiments:
Assay in all cases: NCI-60 one-dose screen, 48 h (100 = growth as untreated, 0 = no growth, -100 = all killed)
Settings in all cases: 10 µM unless noted
SK-MEL-2 melanoma = tested on: SK-MEL-2 melanoma
EKVX NSCLC = tested on: EKVX NSCLC
SN12C renal = tested on: SN12C renal
TK-10 renal = tested on: TK-10 renal
ACHN renal = tested on: ACHN renal
CAKI-1 renal = tested on: CAKI-1 renal
A498 renal = tested on: A498 renal
CCRF-CEM leukemia = tested on: CCRF-CEM leukemia
MOLT-4 leukemia = tested on: MOLT-4 leukemia
SR leukemia = tested on: SR leukemia
RPMI-8226 leukemia = tested on: RPMI-8226 leukemia
OVCAR-8 ovarian = tested on: OVCAR-8 ovarian
OVCAR-5 ovarian = tested on: OVCAR-5 ovarian
OVCAR-4 ovarian = tested on: OVCAR-4 ovarian
SK-OV-3 ovarian = tested on: SK-OV-3 ovarian
IGROV1 ovarian = tested on: IGROV1 ovarian
OVCAR-3 ovarian = tested on: OVCAR-3 ovarian
HS 578T breast = tested on: HS 578T breast
NCI/ADR-RES ovarian = tested on: NCI/ADR-RES ovarian
UO-31 renal = tested on: UO-31 renal

Measured: growth

C=C(C)C1CCC(=C)C2CCC3(C)OC12/C=C(/COC(C)=O)CCC3O (stereo not drawn)
active: CAKI-1 renal 6.18%
inactive: SK-MEL-2 melanoma 85.4% | EKVX NSCLC 96.1% | SN12C renal 106% | TK-10 renal 121% | ACHN renal 98.2% | A498 renal 104% | CCRF-CEM leukemia 130% | MOLT-4 leukemia 83.6% | SR leukemia 74.6% | RPMI-8226 leukemia 235% | OVCAR-8 ovarian 103% | OVCAR-5 ovarian 105% | OVCAR-4 ovarian 127% | SK-OV-3 ovarian 119% | IGROV1 ovarian 151% | OVCAR-3 ovarian 124% | HS 578T breast 177% | NCI/ADR-RES ovarian 105%

Cc1cnc(Nc2ccc(OCCN3CCCC3)cc2)nc1NCc1ccco1
inactive: SK-MEL-2 melanoma 97.9% | EKVX NSCLC 71.5% | SN12C renal 68.5% | TK-10 renal 79.4% | ACHN renal 79.4% | CAKI-1 renal 62.5% | A498 renal 71.5% | CCRF-CEM leukemia 72.7% | RPMI-8226 leukemia 50.7% | OVCAR-8 ovarian 95.1% | OVCAR-5 ovarian 78.1% | OVCAR-4 ovarian 59.4% | IGROV1 ovarian 71% | OVCAR-3 ovarian 82.7% | HS 578T breast 80.3% | NCI/ADR-RES ovarian 101%

Cc1ccc(O)c(C(=O)c2ccccc2Cl)c1
inactive: SK-MEL-2 melanoma 112% | EKVX NSCLC 87.7% | TK-10 renal 98.4% | ACHN renal 94.8% | CAKI-1 renal 84.2% | CCRF-CEM leukemia 115% | MOLT-4 leukemia 94.8% | RPMI-8226 leukemia 112% | OVCAR-8 ovarian 97.6% | OVCAR-5 ovarian 85% | OVCAR-4 ovarian 91.9% | SK-OV-3 ovarian 112% | IGROV1 ovarian 102% | OVCAR-3 ovarian 118% | NCI/ADR-RES ovarian 89%

COc1ccc(OC)c(/C=C2\COc3ccc(O)c(O)c3C2=O)c1
inactive: SK-MEL-2 melanoma 76.6% | EKVX NSCLC 57.9% | ACHN renal 19.6% | CAKI-1 renal 31.2% | A498 renal 107% | OVCAR-8 ovarian 24.7% | OVCAR-5 ovarian 31.9% | OVCAR-4 ovarian 27.4% | SK-OV-3 ovarian 45.2% | HS 578T breast 22% | NCI/ADR-RES ovarian 14.1%
active: UO-31 renal -25.8% | CCRF-CEM leukemia -0.701% | MOLT-4 leukemia 4.32% | SR leukemia 7.03% | IGROV1 ovarian 5.82% | OVCAR-3 ovarian 1.23%

COc1cccc(CCC2CCCN(c3cc(C)nc(N)n3)C2)c1 (stereo not drawn)
inactive: SK-MEL-2 melanoma 29.1% | EKVX NSCLC 41.4% | UO-31 renal 35.7% | TK-10 renal 37.5% | CCRF-CEM leukemia 25.7% | MOLT-4 leukemia 27.5% | SR leukemia 26.7% | RPMI-8226 leukemia 18.4% | OVCAR-8 ovarian 24.4% | OVCAR-5 ovarian 33.9% | OVCAR-4 ovarian 52.2% | SK-OV-3 ovarian 40.5% | IGROV1 ovarian 31.3% | OVCAR-3 ovarian 11.4% | HS 578T breast 56.8%
active: A498 renal -2.99% | NCI/ADR-RES ovarian 6.21%

Clc1cnc(Nc2ccc(OCCN3CCCC3)cc2)nc1NCc1ccco1
inactive: EKVX NSCLC 25.2% | CAKI-1 renal 10% | A498 renal 17.6% | OVCAR-8 ovarian 20.2% | OVCAR-4 ovarian 51.6% | SK-OV-3 ovarian 57.8% | IGROV1 ovarian 15.7% | OVCAR-3 ovarian 28.8% | HS 578T breast 31.4% | NCI/ADR-RES ovarian 18.5%
active: SK-MEL-2 melanoma -10.3% | UO-31 renal -3.47% | TK-10 renal 9.62% | ACHN renal -10.2% | CCRF-CEM leukemia 7.04% | RPMI-8226 leukemia 6.95% | OVCAR-5 ovarian 8.69%

CN(C)CCCCNc1ccc(NCCCCN(C)C)c2c1C(=O)c1c(O)ccc(O)c1C2=O
inactive: SK-MEL-2 melanoma 98.2% | A498 renal 92.4% | RPMI-8226 leukemia 53.6% | OVCAR-4 ovarian 64% | SK-OV-3 ovarian 85.6% | OVCAR-3 ovarian 100% | HS 578T breast 92%
active: EKVX NSCLC -76.2% | TK-10 renal -93.6% | ACHN renal -89.2% | CAKI-1 renal -91.7% | CCRF-CEM leukemia -28.5% | MOLT-4 leukemia -34.6% | OVCAR-8 ovarian -73.1% | OVCAR-5 ovarian -86% | IGROV1 ovarian -84.5% | NCI/ADR-RES ovarian -68.8%

CC(=O)c1ccc2c(c1)CCN2
inactive: SK-MEL-2 melanoma 104% | EKVX NSCLC 117% | UO-31 renal 94.2% | ACHN renal 100% | CAKI-1 renal 111% | A498 renal 117% | CCRF-CEM leukemia 94.9% | MOLT-4 leukemia 94.2% | SR leukemia 93.4% | RPMI-8226 leukemia 94.7% | OVCAR-8 ovarian 99.5% | OVCAR-5 ovarian 101% | SK-OV-3 ovarian 99.9% | IGROV1 ovarian 117% | OVCAR-3 ovarian 124% | HS 578T breast 114% | NCI/ADR-RES ovarian 110%

CCCCCCNCc1cc(C(C)(C)C)cc(CNCCCCCC)c1O
active: SK-MEL-2 melanoma -7.07% | EKVX NSCLC -47.9% | UO-31 renal -80.7% | A498 renal -7.12% | CCRF-CEM leukemia -10.4% | MOLT-4 leukemia -14.8% | SR leukemia -52% | RPMI-8226 leukemia -29.8% | OVCAR-8 ovarian -80.2% | OVCAR-5 ovarian -69.9% | OVCAR-4 ovarian -94.8% | SK-OV-3 ovarian -90.5% | IGROV1 ovarian -77.5% | OVCAR-3 ovarian -86.6% | HS 578T breast -22.1% | NCI/ADR-RES ovarian -87.6%
inactive: CAKI-1 renal 16.7%

O=C1N/C(=N/O)S/C1=C/c1cn(-c2ccccc2)nc1-c1ccccc1
inactive: SK-MEL-2 melanoma 100% | EKVX NSCLC 87.7% | UO-31 renal 57.5% | TK-10 renal 108% | CAKI-1 renal 77.2% | A498 renal 85.6% | CCRF-CEM leukemia 91.6% | MOLT-4 leukemia 91.9% | RPMI-8226 leukemia 98.8% | OVCAR-8 ovarian 89.9% | OVCAR-5 ovarian 109% | OVCAR-4 ovarian 111% | SK-OV-3 ovarian 77.6% | IGROV1 ovarian 77.4% | OVCAR-3 ovarian 93% | HS 578T breast 83.1% | NCI/ADR-RES ovarian 99.8%

Cc1csc(NC(=O)c2sc3nc(-c4cccs4)ccc3c2N)n1
inactive: SK-MEL-2 melanoma 87.2% | SN12C renal 98% | UO-31 renal 88% | TK-10 renal 118% | ACHN renal 110% | CAKI-1 renal 102% | A498 renal 77.3% | CCRF-CEM leukemia 70.3% | MOLT-4 leukemia 57.6% | SR leukemia 81.5% | RPMI-8226 leukemia 81.1% | OVCAR-8 ovarian 97% | OVCAR-5 ovarian 116% | OVCAR-4 ovarian 114% | SK-OV-3 ovarian 96.1% | IGROV1 ovarian 109% | OVCAR-3 ovarian 111% | HS 578T breast 99.5% | NCI/ADR-RES ovarian 94.1%

COc1cc(NC(=O)c2cccc(-c3cc(=O)c4c(O)c(OC)c(OC)cc4o3)c2)cc(OC)c1OC
active: HS 578T breast -3.91%
inactive: SK-MEL-2 melanoma 69.6% | SN12C renal 63% | UO-31 renal 34.3% | TK-10 renal 74.8% | ACHN renal 16.3% | CAKI-1 renal 62.5% | A498 renal 80.1% | CCRF-CEM leukemia 58.1% | MOLT-4 leukemia 72.8% | SR leukemia 54.4% | RPMI-8226 leukemia 27% | OVCAR-8 ovarian 23.1% | OVCAR-5 ovarian 77.4% | OVCAR-4 ovarian 58.6% | IGROV1 ovarian 70.4% | OVCAR-3 ovarian 23.8% | NCI/ADR-RES ovarian 49.4%

COc1cc(C2CC(c3ccc(Nc4nc(Nc5ccc(F)cc5)nc(Nc5ccc(Cl)cc5)n4)cc3)=NN2C(C)=O)cc(OC)c1OC (stereo not drawn)
active: MOLT-4 leukemia 4.27%
inactive: SK-MEL-2 melanoma 66% | EKVX NSCLC 202% | UO-31 renal 53.6% | TK-10 renal 60.7% | ACHN renal 77.5% | A498 renal 78.4% | CCRF-CEM leukemia 27.6% | SR leukemia 45.3% | RPMI-8226 leukemia 19.1% | OVCAR-8 ovarian 62.5% | OVCAR-5 ovarian 83.5% | OVCAR-4 ovarian 77.6% | SK-OV-3 ovarian 92.8% | IGROV1 ovarian 43.5% | OVCAR-3 ovarian 82.7% | HS 578T breast 75.7% | NCI/ADR-RES ovarian 69.8%

COc1ccc(NC(=O)C(=O)c2c[nH]c3ccc(F)cc23)cc1
inactive: SK-MEL-2 melanoma 106% | SN12C renal 98.9% | UO-31 renal 96.4% | TK-10 renal 132% | ACHN renal 93.8% | CAKI-1 renal 93.1% | A498 renal 65.8% | CCRF-CEM leukemia 97.8% | MOLT-4 leukemia 90.8% | SR leukemia 81.4% | RPMI-8226 leukemia 92.7% | OVCAR-8 ovarian 99% | OVCAR-5 ovarian 106% | OVCAR-4 ovarian 102% | SK-OV-3 ovarian 89.4% | IGROV1 ovarian 118% | OVCAR-3 ovarian 99.8% | HS 578T breast 104% | NCI/ADR-RES ovarian 96.2%

CCN(CC)c1ccc(Nc2ccc(CC(=O)c3ccccc3)cc2)cc1
inactive: SK-MEL-2 melanoma 81.7% | EKVX NSCLC 76.4% | TK-10 renal 107% | A498 renal 99.7% | CCRF-CEM leukemia 95.9% | MOLT-4 leukemia 102% | SR leukemia 55.3% | RPMI-8226 leukemia 49.9% | OVCAR-8 ovarian 84.8% | OVCAR-5 ovarian 98.3% | OVCAR-4 ovarian 87.8% | SK-OV-3 ovarian 97.8% | IGROV1 ovarian 88.4% | OVCAR-3 ovarian 84.3% | HS 578T breast 81.1% | NCI/ADR-RES ovarian 73.6%

COc1ccc(OC)c(Nc2nc3nonc3nc2Nc2cc(OC)ccc2OC)c1
active: ACHN renal -33.4% | OVCAR-4 ovarian -27.6%
inactive: SK-MEL-2 melanoma 64.5% | SN12C renal 32.3% | UO-31 renal 10.8% | TK-10 renal 36.1% | CAKI-1 renal 53% | A498 renal 60.7% | CCRF-CEM leukemia 97.8% | MOLT-4 leukemia 88.8% | SR leukemia 79.2% | RPMI-8226 leukemia 36.1% | OVCAR-8 ovarian 47.8% | OVCAR-5 ovarian 92.3% | SK-OV-3 ovarian 46.1% | IGROV1 ovarian 95.3% | OVCAR-3 ovarian 26% | HS 578T breast 44.6% | NCI/ADR-RES ovarian 44.8%
